# Source: PubChem BioAssay (National Center for Advancing Translational Sciences (NCATS))
# D1 antagonist – antagonists of human D1 dopamine receptor; P21728; HEK293 TREx D1 cells, calcium flux, dopamine EC80; active compounds read low; activity change, negative = inhibition, % at 10 µM; 360,000 tested, 3.2% active; AID 504652; in the data active = activity change below about -30%; note: % is set by controls: 0 for no effect and ±100 for the full control effect
#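 Inducible Hek293 Trex D1 cells (tetracycline, overnight, 30 C). Calcium dye 30–90 min RT. Antagonist mode: EC80 dopamine added after 180 s compound read.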
# D1 PAM – enhances dopamine response at the human D1 receptor; HEK293 TREx D1 cells, calcium flux, dopamine EC20 potentiation; AID 504651; 360,000 tested, 0.036% active; potentiation, % at 10 µM; in the data active = potentiation above about 30%; note: 0% is about no effect
# DRD3 agonist – D3 dopamine receptor (human) agonism; max activation, %; D3R DiscoveRx beta-arrestin cells, luminescence, 90 min; 410,000 tested, 0.58% active; AID 652048; in the data active = max activation above about 30%; note: 0% is about no effect
# Target sequence (P35462 whole entry, looked up): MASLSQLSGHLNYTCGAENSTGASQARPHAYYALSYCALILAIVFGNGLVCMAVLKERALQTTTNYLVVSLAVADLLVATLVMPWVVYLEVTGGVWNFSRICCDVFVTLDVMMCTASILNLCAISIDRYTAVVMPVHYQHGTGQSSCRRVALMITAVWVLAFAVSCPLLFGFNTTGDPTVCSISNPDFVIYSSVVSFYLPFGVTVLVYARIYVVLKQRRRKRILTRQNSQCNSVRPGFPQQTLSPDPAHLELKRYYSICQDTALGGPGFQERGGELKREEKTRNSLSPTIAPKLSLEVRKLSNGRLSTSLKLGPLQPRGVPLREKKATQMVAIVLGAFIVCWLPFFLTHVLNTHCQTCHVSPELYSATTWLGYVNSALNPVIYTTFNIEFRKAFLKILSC
#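 Agonist-mode cell screen: cells plated at 1500/well and incubated overnight at 37 °C, then exposed to library compounds for 90 min at 37 °C. Detection reagent was added for 30–60 min at room temperature, and luminescence was read.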
# D1 agonist – human D1 receptor agonism. HEK293 T-REx D1 cells, calcium flux, agonist mode. activation, % at 2 µM. 360,000 tested, 1% active. AID 504660; in the data active = activation above about 30%; note: 0% is about no effect
#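 Inducible HEK293 T-REx D1 cells, force-coupled to calcium signalling, were plated at 4000 cells/well with tetracycline and held overnight at 30 C. After no-wash calcium dye loading, compound-evoked calcium rise over 180 s flagged agonists.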
# DRD3 antagonist – blocks the human D3 dopamine receptor. D3R cells, DiscoveRx beta-arrestin luminescence, antagonist mode; active compounds read low. max response, negative = inhibition, %. 360,000 tested, 2.5% active; in the data active = max response below about -50%; note: % is set by controls: 0 for no effect and ±100 for the full control effect
#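 Cells plated overnight at 1500 cells/well, then exposed to library compounds with dopamine controls for 90 minutes at 37 degrees C. DiscoveRx reagent added for 30–60 minutes at room temperature; luminescence read, quantitative HTS format.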
# * = called active by the depositor; ? = inconclusive; . = no result shown. Shown are actives, neighbours in structure and some others; about 6% of the full set was active somewhere.
SMILES,D1 antagonist,D1 PAM,DRD3 agonist,D1 agonist,DRD3 antagonist
CC(=O)Nc1cc(-c2cccc(C(=O)NCCN(C)C)c2)cn2c(-c3ccc(S(C)(=O)=O)cc3)cnc12,.,.,1,.,-8
Cc1ccc(C(=O)Nc2ccc(N3CCN(C)CC3)cc2)cc1C,-31*,-19,1,1,-2
Cc1cccc(-n2c(C)cc(C(=O)C(=O)Nc3ccccc3F)c2C)c1C,-1,-2,-6,1,.
Cc1cccc(NC(=S)NC2CC3CCCC(C2)N3CC(C)C)c1 (configuration not stated),-59*,-9,-5,10,?
Clc1cccc2c1Sc1ccccc1CC2N1CCNCC1 (configuration not stated),-78*,-5,-36,57*,-55*
O=C(Nc1ccccc1C(F)(F)F)N1CCOc2ccc(Cl)cc21,-35*,0,3,0,.
COc1ccc(C(=O)C[n+]2cccc(Br)c2)cc1,-16,-4,-16,2,?
CC1=C(/C=C/C(C)=C/C=C/C(C)=C/C=C/C=C(C)/C=C/C=C(C)/C=C/C2=C(C)C[C@@H](O)CC2(C)C)C(C)(C)C[C@H](O)C1,.,.,6,.,.
O=C(N/N=C/C(Br)=C/c1ccccc1)NC1CCCCC1,.,-2,10,1,1
c1ccc(CCNc2ncnc3c2cnn3-c2ccccc2)cc1,21,-9,-2,-2,23
COc1ccccc1CN1CCN(S(=O)(=O)c2ccccc2)CC1,-7,-6,-3,-2,-68*
CCn1c(C(=O)NC(C)c2ccc3c(c2)OCCO3)cc2sccc21 (configuration not stated),-32*,-1,-1,6,?
O=C(CN1CCc2ccccc2C1)Nc1ccccc1N1CCCCCC1,-2,-2,-43,3,-54*
Cc1cc(C)c(C)c(S(=O)(=O)Nc2cccc(-n3cnnn3)c2)c1C,-33*,-5,21,7,8
Cc1cc(C)nc(SCC(=O)c2ccc(O)cc2O)n1,-43*,2,2,4,-6
N#Cc1ccccc1COC(=O)c1ccc2c(c1)OCO2,-42*,-2,2,3,14
COc1cccc(OC)c1OCC(O)CN1CCN(c2ccccc2)CC1 (configuration not stated),-11,-3,1,3,-9
C=CCOc1ccc(/C(O)=C2/C(=O)C(=O)N(CCCn3ccnc3)C2c2cccs2)cc1 (configuration not stated),-52*,-11,2,2,5
Cc1cccc(C)c1-n1nnnc1C(c1cccc2ccccc12)N1CCN(C/C=C/c2ccccc2)CC1 (configuration not stated),.,.,-11,.,-107*
O=C(COc1ccccc1Cl)N1CCc2ccccc2C1,10,1,1,2,-6
CCOc1ccc(NS(=O)(=O)c2ccc3[nH]c4c(c3c2)CCCC4)cc1,-52*,1,7,0,.
CCOc1ccc(NC(=O)c2cccc3c(=O)c4c([nH]c23)CCCC4)cc1,6,-2,1,3,.
Cn1c(N)c(C(=O)COC(=O)c2cc(C3CC3)nc3ccccc23)c(=O)n(Cc2ccccc2)c1=O,-5,-7,36*,4,3
CCCCC12CN3CC(C)(CN(C1)C3c1c(C)[nH]c(=O)[nH]c1=O)C2=O (configuration not stated),-7,1,4,0,.
C[C@H](NC(=O)c1[nH]cnc1C(=O)Nc1ccc(CNC(=O)OC(C)(C)C)cc1)C(=O)OC(C)(C)C,-4,-2,39*,2,97
CC(=O)C1=C(C)N(Cc2ccccc2)C(=O)N[C@H]1c1cccs1,11,-2,0,2,24
O=C(c1cnc(N2CCOCC2)c2ccccc12)N1CCN(c2ccc(F)cc2)CC1,20,1,13,2,.
COc1ccc(N(C(=O)c2ccc(Cl)cc2)S(=O)(=O)c2ccc(C)cc2)cc1,-14,-1,9,5,.
N#CCCCCn1c(-c2cncs2)nc2ccccc21,-2,-2,-3,0,-56*
CNC(=O)c1c(NC(=O)c2ccc(S(=O)(=O)N3CCCc4ccccc43)cc2)sc2c1CCN(C)C2,-57*,-12,-6,19,?
